Rows were chosen to be rich in hits. Some 11% of all compounds tested hit in one or more screens of this group.
RORg inh – qHTS for inhibitors of ROR gamma transcriptional activity | Nuclear receptor ROR-gamma (Mus musculus), P51450 | Drosophila S2 Gal4-RORgamma UAS-luciferase reporter, 20 h | Potency, µM (top dose mostly 53.6 µM), inactives show at the highest dose activity change, negative = inhibition, actives largely listed as inhibitors | 310,000 tested, 5.4% active | AID 2551, 2010; also: potency is read from the fitted curve at half-maximal effect; % is scaled to controls: 0 for no effect and ±100 for the full control effect; nearly all actives have a fitted effect of over 60% in size
Target sequence (P51450 whole entry, looked up, the tested form may be a part): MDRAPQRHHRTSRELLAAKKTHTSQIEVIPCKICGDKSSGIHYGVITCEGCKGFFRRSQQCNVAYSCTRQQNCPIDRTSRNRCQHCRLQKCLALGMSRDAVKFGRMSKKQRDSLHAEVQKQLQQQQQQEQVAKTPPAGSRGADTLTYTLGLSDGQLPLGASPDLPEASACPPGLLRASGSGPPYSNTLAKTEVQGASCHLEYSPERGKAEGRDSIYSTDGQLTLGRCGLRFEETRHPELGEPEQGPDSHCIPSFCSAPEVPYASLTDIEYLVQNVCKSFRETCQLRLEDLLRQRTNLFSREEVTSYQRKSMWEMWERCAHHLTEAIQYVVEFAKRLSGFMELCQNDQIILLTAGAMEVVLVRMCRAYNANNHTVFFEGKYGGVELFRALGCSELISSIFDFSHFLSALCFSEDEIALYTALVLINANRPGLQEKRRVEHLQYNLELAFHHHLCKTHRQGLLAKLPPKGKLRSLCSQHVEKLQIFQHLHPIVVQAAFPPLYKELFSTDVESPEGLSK
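Compounds are pin-transferred onto Drosophila Schneider cells expressing a copper-inducible Gal4–ROR gamma transactivation domain fusion. After 1 hr, copper sulfate is added to 700 uM final; luciferase is read 20 hr later.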
SW480 rerep – A quantitative high throughput screen for small molecules that induce DNA re-replication in SW480 colon adenocarcinoma cells | SW480 DNA re-replication, Hoechst DNA content imaging, 48 h | Potency, µM (titrated, usually from 46.1 µM), inactives show top-dose re-replication activation, actives largely listed as activators | 340,000 tested, 1.8% active | AID 624297, 2012; also: potency is read from the fitted curve at half-maximal effect; % of control where 0% means no effect; nearly all actives have a fitted effect of over 55% in size
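Per well, 250 cells were exposed to pinned compound for 48 hr. Nuclear DNA was visualised with Hoechst (40 min, 37 C) and total object intensity recorded by fluorescence scanning.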
MCF10A rerep – A quantitative high throughput screen for small molecules that induce DNA re-replication in MCF 10a normal breast cells; MCF 10A DNA re-replication, Hoechst nuclear intensity, 48 h; Potency, µM (highest dose often 46.1 µM), for inactives: at the highest dose activity, positive = re-replication, usual class: activators; 350,000 tested, 2.9% active; also: potency is read from the fitted curve at half-maximal effect; % of control where 0% means no effect; nearly all actives have a fitted effect of over 50% in size
IL1B secr inh – qHTS for Inhibitors of Inflammasome Signaling: IL-1-beta AlphaLISA Primary Screen | 360,000 tested, 4.7% active | activity change, % at 57.5 µM | THP-1 LPS/ATP IL-1B secretion, AlphaLISA, 16 h; hits give low values; in the data active = activity change below about -50%; inconclusive = mostly about -30% to -49%; also: % is scaled to controls: 0 for no effect and ±100 for the full control effect
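THP-1 cells pretreated 1 hr with compounds (up to 57.5 uM final), then stimulated with LPS (250 ng/mL final) plus ATP (1.25 mM final); secreted IL-1B measured by AlphaLISA after 16 hr, decreased signal indicating inhibition.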
VP16 counter – VP16 counterscreen qHTS for inhibitors of ROR gamma transcriptional activity | Drosophila S2 Gal4-VP16 UAS-luciferase, luminescence, 20 h | Potency, µM (series often up to 53.6 µM), for the others: at the top dose activity, negative = inhibition, usual class: inhibitors | 310,000 tested, 3.5% active;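 also: Gal4-VP16 expression switched on by copper sulfate through the metallothionein promoter; potency is read from the fitted curve at half-maximal effect; % is scaled to controls: 0 for no effect and ±100 for the full control effect; nearly all actives have a fitted effect of over 50% in size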
* hit, by the source's call; i = inactive; u = inconclusive; x = not tested or not shown; [ ] = another dose, or the depositor's remark. Unless noted, calls follow the shape of the dose curve; as a rule, active = well fitted curve in the direction sought with a large enough effect; inconclusive = small, poorly fitted or top-dose-only effect, or another doubt; inactive = no such curve, though single readings can be large; an effect the other way counts as inactive or inconclusive.

SMILES	RORg inh	SW480 rerep	MCF10A rerep	IL1B secr inh	VP16 counter
CCOc1ccc(N(CC(=O)Nc2ccccc2C)S(=O)(=O)c2c(C)noc2C)cc1	14%	3.3µM*	2.6µM*	29	0%
CCC1(c2ccc(Cl)cc2)NC(=S)N(c2ccc(C)c(C)c2)N1 (stereo unspecified)	u	0%	10%	22	-5%
O=C1CC2CC1C(C(=O)O)C2C(=O)O (stereo unspecified)	x	-2%	0%	7	x
Cc1ccc(-c2[nH]c3ccccc3c2C(C[N+](=O)[O-])c2ccco2)cc1 (stereo unspecified)	3%	u	18µM*	-1	22µM*
CC1(C)c2[nH]c3ccccc3c2C[C@@H]2C(=O)N(Cc3ccc(F)cc3)C(=O)N21	x	2%	18µM*	x	x
CCc1ccc2nc(N3C(=O)C(O)=C(C(=O)c4ccco4)C3c3cccs3)sc2c1 (stereo unspecified)	u	-108%	15µM*	16	u
Cn1c(=O)n(CCCOc2ccc(Br)cc2)c2ccccc21	10µM*	2%	2%	-8	u
CC1=C(C(=O)OCC2CCCO2)C(c2cccc(C(F)(F)F)c2)C2=C(CC(c3ccco3)CC2=O)N1 (stereo unspecified)	u	u	u	-53*	-1%
COc1ccc(NC(=O)N2CC[C@@]3(CCCN(C(=O)c4ccco4)C3)C2)cc1	-2%	x	x	x	-15%
CCOc1ccc(/C=C/C(O)=C2/C(=O)NC3(C)CC2c2ccccc2O3)cc1OC (stereo unspecified)	-37%	9.2µM*	8.2µM*	-20	u
Cc1[nH]nc2ncc(C(=O)c3cc(F)ccc3O)cc12	12%	u	3%	0	3%
O=C(Cc1ccc([N+](=O)[O-])cc1)NC1CCCCCC1	12%	u	u	5	0%
C/C(CCc1ccccc1)=N\NC(=O)C(=O)Nc1cccc(Cl)c1	-13%	7%	0.26µM*	-13	-8%
NC(=S)N/N=C/c1ccc(/C=N/NC(N)=S)cc1	-16%	18µM*	u	35	-6%
O=c1cc(NCCc2ccccc2)c2ccccc2o1	u	2%	-1%	-59*	-22%
CC(=O)Oc1ccc(Cl)cc1/C=C/c1ccc2ccccc2n1	9%	u	0%	-2	-7%
O=C(NCCC1CCCCN1S(=O)(=O)c1ccccc1)C(=O)Nc1ccc(F)cc1F (stereo unspecified)	x	u	18µM*	u	x
Clc1ccc(-c2c[n+](Cc3cccc(Cl)c3)c3n2CCC3)cc1	u	10%	17%	-74*	-9%
COc1coc(/C=C/C(=O)O)cc1=O	8%	1.5µM*	-1%	-5	-1%
C[C@@H]1CN([C@@H](C)CO)C(=O)c2cc(Br)cnc2O[C@@H]1CN(C)Cc1cncnc1	x	x	x	22	x
Cc1nc2ccc(C(=O)N3CCN(C(=O)c4ccco4)CC3)cn2c1N(C)C(=O)CCc1ccccc1	x	x	x	1	x
CCOC(=O)c1cnc2c(C)cc(Cl)cc2c1NCCCN1CCOCC1	x	0%	23µM*	-73*	x
C=C(C)C(O)CC/C(C)=C/Cc1c(O)ccc(C(=O)/C=C/c2ccc(O)cc2)c1O (stereo unspecified)	x	u	21µM*	-87*	x
COc1ccccc1Nc1nc(Cl)nc(NC(C)(C)C)n1	5%	-1%	u	-22	4%
COC(=O)COc1ccc(/C=N/NS(=O)(=O)c2ccccc2)cc1	-13%	-1%	-4%	-92*	0%
SMILES	RORg inh	SW480 rerep	MCF10A rerep	IL1B secr inh	VP16 counter
O=C(NC1CCN(C(=O)N2c3ccccc3Sc3ccccc32)CC1)c1ccccc1Cl	39%	-1%	-13%	-59*	7%
CC(C)(C)C(=O)Nc1sc(-c2ccccc2)cc1C(=O)O	u	-2%	0%	-78*	-4%
O=C(O)c1cc(-c2ccc(/C=N/NC(=S)Nc3ccccc3)o2)ccc1Cl	11µM*	19%	11%	30	2%[10 µM]
Cn1c(=O)c(-c2cccs2)nc2cnc(OCc3ccccc3)nc21	-2%	x	x	x	3%
Cc1cccc(C(=O)N2CCC(Cc3ccccc3)CC2)c1[N+](=O)[O-]	-3%[10 µM]	u	u	-87*	-3%
COc1ccc(CC(=O)NCc2ccc(-n3cccc3)cc2)cc1OC	u	5.2µM*	5.8µM*	21	5%
CCOC(=O)N1CCN(C(=S)NC(=O)c2c(-c3c(Cl)cccc3Cl)noc2C)CC1	0.25µM*	29%	2%	-2	0.79µM*
CCOCCCNC(=S)NCCNc1nc2ccc(C)cc2cc1C#N	u	u	u	0	7%
O=C(CN1C(=O)NC2(CCCCCCC2)C1=O)NCc1ccc(Cl)cc1	x	u	13%	u	x
C=CCn1c(SCC(=O)Nc2ccc(OC)cc2)nc2c([nH]c3ccccc32)c1=O	4%	-1%	-11%	i	1%
Cc1ccc(C(=O)NC2CC2)cc1S(=O)(=O)N1CCOCC1	x	-5%	-7%	-12	x
OC(CNC1CCCCC1)CNC1CCCCC1	-12%	u	0%	-20	-5%
CC(C)(C)[C@@H]1COC(=O)[C@H](Cc2ccc(F)cc2)CC/C=C\C[C@@H](CC(=O)N(CCO)Cc2ccccc2)C(=O)N1	x	-2%	-5%	-11	x
O=S(=O)(c1ccc(C(F)(F)F)cc1)N1CCN(CCc2ccccc2)CC1	14%	-8%	5%	5	-7%
O=C(c1ccc2snnc2c1)N1CCN(c2ccccc2)CC1	4%	22%	-1%	-14	2%
COC(=O)[C@@H](NCc1cccc(CN[C@H](C(=O)OC)c2ccccc2)c1)c1ccccc1	12%	-20%[9.22 µM]	-22%	10	3%
COc1cc(NC(=O)c2cc(-c3cccnc3)nc3ccc(Br)cc23)cc(OC)c1	u	-3%	16µM*	8	-27%
FC(F)(F)c1cccc(-n2cc(-c3ccccc3)[nH]c2=S)c1	2.8µM*	-7%	17%	-6	u
CCN1CCN(c2cc3c(cc2F)c(=O)c(S(=O)(=O)c2ccccc2)cn3C)CC1	-28%	-2%	3%	56	-6%
CCN1C(=O)c2ccccc2Sc2ccc(C(=O)NCCC(C)C)cc21	19%	u	6%	-12	5%
O=S(=O)(Cc1ccccc1)Nc1ccc(F)cc1	1%	-6%	-1%	-7	0%
CC(C)Cn1c(CCCNC(=O)c2ccc(F)cc2)nc2ccccc21	-11%	-11%	-7%	20	3%

Screening data deposited in PubChem by National Center for Advancing Translational Sciences (NCATS).
